Percent Effect data for eleven compounds are collected here from ChEMBL document CHEMBL3988442, “University of Dundee, Small-Polar-MMV Screening Library” (2021).

For some of these results: Results with a measured potency or affinity are listed apart.

What all share (parameters): scale not given: direction of the effect not stated beside the values
The target in assay [1] is Protein translocase subunit SecA (Escherichia coli (strain K12)) (UniProt P10408). The experiment in a line: Assay to Identify E. coli SecA ATPase Inhibitors. The assay is classed as functional. The note with it: 30 µM.
Sequence of Protein translocase subunit SecA (Escherichia coli (strain K12)) (P10408 whole entry): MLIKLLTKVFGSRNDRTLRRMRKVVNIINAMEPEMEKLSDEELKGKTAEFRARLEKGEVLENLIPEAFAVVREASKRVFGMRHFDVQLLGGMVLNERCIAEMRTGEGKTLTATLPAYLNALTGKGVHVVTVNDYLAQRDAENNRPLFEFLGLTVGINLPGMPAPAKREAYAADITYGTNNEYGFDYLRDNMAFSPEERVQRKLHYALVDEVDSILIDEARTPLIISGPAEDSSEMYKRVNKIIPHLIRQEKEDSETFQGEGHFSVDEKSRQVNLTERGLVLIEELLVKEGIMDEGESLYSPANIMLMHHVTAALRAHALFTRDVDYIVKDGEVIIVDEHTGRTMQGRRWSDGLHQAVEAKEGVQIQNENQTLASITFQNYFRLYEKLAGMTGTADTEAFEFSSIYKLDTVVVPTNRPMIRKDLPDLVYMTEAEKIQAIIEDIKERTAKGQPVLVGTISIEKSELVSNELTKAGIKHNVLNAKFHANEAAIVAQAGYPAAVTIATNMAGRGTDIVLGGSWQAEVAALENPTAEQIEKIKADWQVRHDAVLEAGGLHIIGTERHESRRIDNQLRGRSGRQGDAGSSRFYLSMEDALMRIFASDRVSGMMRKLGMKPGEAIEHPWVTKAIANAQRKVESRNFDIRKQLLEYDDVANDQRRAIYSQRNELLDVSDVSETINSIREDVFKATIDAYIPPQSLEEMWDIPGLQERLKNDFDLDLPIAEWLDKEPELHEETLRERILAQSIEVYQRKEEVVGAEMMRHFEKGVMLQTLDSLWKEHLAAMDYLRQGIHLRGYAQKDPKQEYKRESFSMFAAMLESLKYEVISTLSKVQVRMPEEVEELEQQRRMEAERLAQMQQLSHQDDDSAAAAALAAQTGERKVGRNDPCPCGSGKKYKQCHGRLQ
For assay [2], the target named is T1, Ubiquitin-activating enzyme e1, putative (Leishmania donovani (strain BPK282A1)) (UniProt E9BSI1).
T1 sequence (whole entry): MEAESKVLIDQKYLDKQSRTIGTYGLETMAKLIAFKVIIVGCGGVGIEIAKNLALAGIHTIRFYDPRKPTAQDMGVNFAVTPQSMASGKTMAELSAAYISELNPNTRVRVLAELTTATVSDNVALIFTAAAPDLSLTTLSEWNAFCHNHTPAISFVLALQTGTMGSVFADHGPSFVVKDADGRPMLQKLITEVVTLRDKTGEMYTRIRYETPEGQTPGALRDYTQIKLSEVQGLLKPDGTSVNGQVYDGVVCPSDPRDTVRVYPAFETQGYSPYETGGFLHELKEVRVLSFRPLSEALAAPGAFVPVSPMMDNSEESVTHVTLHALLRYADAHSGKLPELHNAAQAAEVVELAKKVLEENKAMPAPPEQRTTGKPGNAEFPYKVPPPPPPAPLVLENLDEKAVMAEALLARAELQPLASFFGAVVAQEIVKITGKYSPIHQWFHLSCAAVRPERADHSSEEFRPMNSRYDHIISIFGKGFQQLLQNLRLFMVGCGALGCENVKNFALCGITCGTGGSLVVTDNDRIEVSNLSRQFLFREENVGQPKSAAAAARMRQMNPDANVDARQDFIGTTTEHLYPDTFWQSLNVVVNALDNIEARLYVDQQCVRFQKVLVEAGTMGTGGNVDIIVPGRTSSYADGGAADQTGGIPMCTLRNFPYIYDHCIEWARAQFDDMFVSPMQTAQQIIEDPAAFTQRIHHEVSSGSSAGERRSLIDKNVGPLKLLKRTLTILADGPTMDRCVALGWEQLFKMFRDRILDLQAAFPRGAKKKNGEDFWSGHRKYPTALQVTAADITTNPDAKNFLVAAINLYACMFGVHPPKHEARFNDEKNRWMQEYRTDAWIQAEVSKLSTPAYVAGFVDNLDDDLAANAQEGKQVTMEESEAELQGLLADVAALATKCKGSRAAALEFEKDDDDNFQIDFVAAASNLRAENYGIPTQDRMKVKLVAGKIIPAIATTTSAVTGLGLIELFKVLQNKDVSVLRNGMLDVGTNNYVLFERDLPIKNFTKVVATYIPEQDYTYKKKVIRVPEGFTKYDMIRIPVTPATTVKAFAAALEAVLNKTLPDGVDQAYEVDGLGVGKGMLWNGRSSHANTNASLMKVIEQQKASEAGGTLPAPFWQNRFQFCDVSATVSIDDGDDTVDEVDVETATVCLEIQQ
The experiment in a line: Leishmania donovani Ubiquitin Activating Enzyme (LdE1). The following applies: 30 µM. It counts as functional.

For assay [3], the target named is AMP-activated protein kinase, AMPK (Homo sapiens) (UniProt P54646+O43741+P54619+Q9UGJ0+Q9Y478+Q13131+Q9UGI9). The experiment in a line: AMP-dependent Kinase enzyme assay. An in vitro enzyme assay that detects ADP turnover that is directly proportional to AMPK activity. This uses naive AMPK that is activated during the assay with MK-8722. The note with it: 30 µM. The assay is classed as functional.

Assay [4] deals with Sialic acid-binding Ig-like lectin 9 (Homo sapiens) (UniProt Q9Y336). The experiment in a line: Hs-Siglec9 ALPHAscreen SOP 20170721. The note with it: 10 µM. For orientation: In Alpha technology, singlet oxygen from a donor bead excites a nearby acceptor bead.
Sequence of Sialic acid-binding Ig-like lectin 9 (Homo sapiens) (Q9Y336 whole entry): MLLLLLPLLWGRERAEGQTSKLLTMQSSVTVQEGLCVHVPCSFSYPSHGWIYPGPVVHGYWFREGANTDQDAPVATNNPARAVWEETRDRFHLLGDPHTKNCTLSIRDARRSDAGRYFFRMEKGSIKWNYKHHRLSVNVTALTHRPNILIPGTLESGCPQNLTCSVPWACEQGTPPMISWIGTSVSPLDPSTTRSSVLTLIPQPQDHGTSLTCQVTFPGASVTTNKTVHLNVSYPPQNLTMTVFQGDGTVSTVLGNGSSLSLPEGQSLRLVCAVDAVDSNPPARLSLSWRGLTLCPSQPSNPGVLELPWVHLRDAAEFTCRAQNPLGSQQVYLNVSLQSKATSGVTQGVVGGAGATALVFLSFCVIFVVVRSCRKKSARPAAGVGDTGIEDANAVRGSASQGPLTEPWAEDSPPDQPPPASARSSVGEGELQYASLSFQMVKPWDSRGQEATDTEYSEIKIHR
The subject of a further assay is Trypanosoma cruzi. The experiment in a line: Trypanosoma cruzi phosphomannomutase and mannose-1-phosphate guanylyltransferase assay. It counts as functional. The note with it: 10 µM.
Assay [5] concerns the target T2, Arginase-2, mitochondrial (Homo sapiens) (UniProt P78540).
T2 sequence (whole entry): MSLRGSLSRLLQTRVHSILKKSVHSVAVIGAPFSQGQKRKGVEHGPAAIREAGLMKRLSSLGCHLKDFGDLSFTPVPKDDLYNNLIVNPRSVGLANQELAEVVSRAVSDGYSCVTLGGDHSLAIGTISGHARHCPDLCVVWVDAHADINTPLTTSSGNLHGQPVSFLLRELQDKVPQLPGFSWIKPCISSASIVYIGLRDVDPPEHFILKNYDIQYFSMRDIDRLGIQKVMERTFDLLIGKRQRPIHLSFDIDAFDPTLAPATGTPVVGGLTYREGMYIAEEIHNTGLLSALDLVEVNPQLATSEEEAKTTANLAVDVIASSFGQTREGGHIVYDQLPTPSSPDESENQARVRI
The experiment in a line: in vitro enzyme assay to detect the production of urea directly proportional to the activity of Arginase II. Note: in the data most compounds retested in dose-response had high values. The assay is classed as functional. The following applies: 33.3 µM.

Assay [6] addresses T3, Proteasome subunit beta (Trypanosoma cruzi) (UniProt O96673).
T3 sequence (whole entry): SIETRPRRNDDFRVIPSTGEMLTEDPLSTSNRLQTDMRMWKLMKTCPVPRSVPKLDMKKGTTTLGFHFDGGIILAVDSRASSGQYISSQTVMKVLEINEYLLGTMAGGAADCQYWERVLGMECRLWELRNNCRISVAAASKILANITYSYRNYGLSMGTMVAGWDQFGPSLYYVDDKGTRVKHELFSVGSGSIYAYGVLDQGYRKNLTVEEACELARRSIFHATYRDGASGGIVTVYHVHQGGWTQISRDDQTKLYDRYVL
The experiment in a line: Trypanosoma cruzi proteasome chymotrypsin-like activity (TcProtChymo) assay. Note: in the data most compounds retested in dose-response had high values. The assay is classed as functional. The following applies: 9.37 µM.

For a further assay, the species on record is Homo sapiens. The experiment in a line: To identify inhibition of the IFN signalling (Jak-Stat) pathway via expression of an eGFP reporter gene under the control of an IFN-stimulated response element (ISRE) containing MxA promoter. The assay is classed as functional. The following applies: 30 µM. (Reporter assays use an easily measured gene product as a stand-in for the process of interest.)

For assay [7], the target named is T4, Tyrosyl-tRNA synthetase, putative (Trypanosoma cruzi (strain CL Brener)) (UniProt Q4DSP6).
T4 sequence (whole entry): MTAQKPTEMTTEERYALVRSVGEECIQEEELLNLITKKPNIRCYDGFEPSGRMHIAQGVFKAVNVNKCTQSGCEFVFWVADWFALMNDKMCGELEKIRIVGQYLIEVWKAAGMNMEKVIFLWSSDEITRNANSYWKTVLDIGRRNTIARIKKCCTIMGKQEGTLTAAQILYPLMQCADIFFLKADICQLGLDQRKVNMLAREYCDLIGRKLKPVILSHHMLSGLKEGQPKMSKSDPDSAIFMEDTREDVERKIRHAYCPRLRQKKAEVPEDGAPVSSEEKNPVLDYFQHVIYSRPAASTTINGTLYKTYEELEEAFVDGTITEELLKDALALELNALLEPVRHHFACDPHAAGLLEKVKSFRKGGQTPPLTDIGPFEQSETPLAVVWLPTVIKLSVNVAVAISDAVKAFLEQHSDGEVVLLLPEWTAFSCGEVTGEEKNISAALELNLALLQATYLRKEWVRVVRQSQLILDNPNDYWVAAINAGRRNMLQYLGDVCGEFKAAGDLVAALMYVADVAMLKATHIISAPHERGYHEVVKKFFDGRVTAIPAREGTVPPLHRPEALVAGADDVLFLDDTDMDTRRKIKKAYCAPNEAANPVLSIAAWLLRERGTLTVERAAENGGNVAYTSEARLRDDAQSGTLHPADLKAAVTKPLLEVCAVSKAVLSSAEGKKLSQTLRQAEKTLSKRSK
The experiment in a line: Trypanosoma cruzi tyrosyl tRNA synthetase (TcYRS) _High Tyrosine SOP. Note: in the data most compounds retested in dose-response had high values. The assay is classed as functional. The following applies: 30 µM.

Assay [8] addresses T4, Tyrosyl-tRNA synthetase, putative (Trypanosoma cruzi (strain CL Brener)). The experiment in a line: Trypanosoma cruzi tyrosyl tRNA synthetase (TcYRS) SOP. The assay is classed as functional. The following applies: 30 µM.
Assay [9] concerns the target Chromo domain-containing protein 1 (Saccharomyces cerevisiae (strain ATCC 204508 / S288c) (Baker's yeast)) (UniProt P32657). The experiment in a line: ScCHD-1 Enzyme Inhibition Assay. Note: in the data most compounds retested in dose-response had high values. The assay is classed as functional. The note with it: 30 µM.

Sequence of Chromo domain-containing protein 1 (Saccharomyces cerevisiae (strain ATCC 204508 / S288c) (Baker's yeast)) (P32657 whole entry, the tested form may be a part): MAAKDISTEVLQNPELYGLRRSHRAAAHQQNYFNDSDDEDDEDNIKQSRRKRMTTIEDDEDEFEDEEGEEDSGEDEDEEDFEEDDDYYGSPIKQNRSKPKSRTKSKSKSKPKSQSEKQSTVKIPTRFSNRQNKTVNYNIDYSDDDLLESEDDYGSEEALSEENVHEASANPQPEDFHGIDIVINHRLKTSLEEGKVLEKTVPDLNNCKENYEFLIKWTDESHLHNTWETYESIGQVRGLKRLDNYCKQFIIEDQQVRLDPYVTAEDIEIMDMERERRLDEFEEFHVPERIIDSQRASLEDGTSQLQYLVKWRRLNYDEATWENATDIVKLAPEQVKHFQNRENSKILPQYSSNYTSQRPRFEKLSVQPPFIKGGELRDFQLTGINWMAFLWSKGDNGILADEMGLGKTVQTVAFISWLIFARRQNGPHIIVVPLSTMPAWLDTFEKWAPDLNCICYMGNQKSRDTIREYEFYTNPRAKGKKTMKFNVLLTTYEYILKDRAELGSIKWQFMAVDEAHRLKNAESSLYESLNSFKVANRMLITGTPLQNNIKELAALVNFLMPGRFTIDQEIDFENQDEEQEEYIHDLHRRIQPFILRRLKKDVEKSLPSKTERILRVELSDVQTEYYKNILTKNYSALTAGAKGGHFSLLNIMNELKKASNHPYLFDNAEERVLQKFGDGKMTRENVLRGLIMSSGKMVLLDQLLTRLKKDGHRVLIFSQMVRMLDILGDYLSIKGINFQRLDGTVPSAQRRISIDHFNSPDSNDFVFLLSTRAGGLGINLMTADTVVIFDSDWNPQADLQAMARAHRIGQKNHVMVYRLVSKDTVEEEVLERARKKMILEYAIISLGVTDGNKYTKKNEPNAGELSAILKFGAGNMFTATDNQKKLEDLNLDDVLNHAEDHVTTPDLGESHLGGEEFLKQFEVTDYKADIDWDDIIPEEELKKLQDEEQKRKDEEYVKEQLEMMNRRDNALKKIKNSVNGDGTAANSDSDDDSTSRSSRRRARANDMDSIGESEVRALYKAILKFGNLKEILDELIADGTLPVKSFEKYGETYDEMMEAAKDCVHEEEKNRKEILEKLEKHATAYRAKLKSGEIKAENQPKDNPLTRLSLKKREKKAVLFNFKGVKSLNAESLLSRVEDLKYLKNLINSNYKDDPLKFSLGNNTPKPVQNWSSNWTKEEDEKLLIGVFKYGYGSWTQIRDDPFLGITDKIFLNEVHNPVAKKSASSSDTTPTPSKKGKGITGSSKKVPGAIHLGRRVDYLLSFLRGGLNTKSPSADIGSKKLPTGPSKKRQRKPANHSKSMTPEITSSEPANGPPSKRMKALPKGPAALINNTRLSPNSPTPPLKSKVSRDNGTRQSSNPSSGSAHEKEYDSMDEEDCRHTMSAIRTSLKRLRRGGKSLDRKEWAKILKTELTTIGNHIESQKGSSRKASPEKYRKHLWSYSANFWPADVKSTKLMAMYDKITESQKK

Turning to `CCN1CCCN(C(=O)c2cnc(OC(C)C)c(Cl)c2)CC1`, the Percent Effect is -2.83% in assay [1]; -8.22% in assay [2]; 9.83% in [3]; -2.64% in [4]; -15.9% with Trypanosoma cruzi; -1.2% in assay [5]. The Percent Effect in [6] was 3.68%; in the assay filed under Homo sapiens it was 6.45%; in assay [7] it was 1.04%; in assay [8], -30.9%; in assay [9], 1.65%.

Consider `O=C(c1cn(-c2cc(N3CCOCC3)ncn2)cn1)N1CCSCC1`, for which the Percent Effect was -3.27% in assay [1]; 8.22% in assay [2]; -3.63% in assay [3]; 4.82% in [4]; 1.18% with Trypanosoma cruzi; 4.09% in [5]. Moreover, the Percent Effect is 25% in assay [6]; 8.07% in the assay filed under Homo sapiens; 9.68% in [7]; 15% in assay [8]; -5.28% in [9].

Turning to `Cc1nn(C)c(N2CCOCC2)c1CNC(C)c1cccnc1` (stereo unspecified), the Percent Effect in assay [1] was -3.55%; in assay [2] it was 6.94%; in assay [3], -10.5%; in [4] it was 21.7%; in the assay with Trypanosoma cruzi it was 2.62%; in assay [5], 7.95%. Further, the Percent Effect in [6] was 11.4%; in the assay listed under Homo sapiens, -22.8%; in [7], 3.16%; in assay [8], 10.3%; in assay [9] it was -6.39%.

In the case of `Cc1nc(N2CCCC2)nc2c1CCN(C(=O)CC1CC1)CC2`, the Percent Effect was -4.09% in [1]; 20% in [2]; -2.46% in [3]; 4.72% in assay [4]; 2.75% with Trypanosoma cruzi; -7.22% in assay [5]. Moreover, the Percent Effect in assay [6] was 16.1%; in the assay filed under Homo sapiens, 9.15%; in assay [7] it was -2.12%; in [8], 10.3%; in assay [9], -11%.

Turning to `CN(Cc1csc(-c2cccs2)n1)C(=O)CCn1ccccc1=O`, the Percent Effect is -4.95% in [1]; 8% in assay [2]; -1.99% in assay [3]; 4.47% in [4]; -1.07% in the assay with Trypanosoma cruzi; 5.21% in assay [5]. For the same compound, the Percent Effect in assay [6] was 22.7%; in the assay listed under Homo sapiens, 10.8%; in assay [7], 3.83%; in assay [8] it was 11.1%; in assay [9], -4.75%.

For `Cc1nc(CN2C(=O)CC[C@H]3[C@@H]2CCN3C(=O)c2ccsc2)cs1`, the Percent Effect is 2.29% in assay [1]; 10.8% in assay [2]; 2.71% in [3]; -8.13% in assay [4]; 4.2% with Trypanosoma cruzi; -1.59% in [5]. Further, the Percent Effect was 28% in [6]; -19.9% in the assay listed under Homo sapiens; 5.41% in assay [7]; 15.4% in assay [8]; -0.758% in assay [9].

For the compound `Cc1cnn(CC2CCCN2Cc2nc3ccccc3n2C)c1` (stereo unspecified), the Percent Effect in assay [1] was -1.76%; in assay [2], -10.1%; in [3], -1.75%; in assay [4], 3.88%; in the assay on Trypanosoma cruzi, 8.4%; in assay [5], 1.9%. Moreover, the Percent Effect in [6] is -1.23%; in the assay listed under Homo sapiens, -22.9%; in assay [7], 9.36%; in assay [8], 13.9%; in [9], -3.16%.

On to `CNC(=O)c1ccc(C(=O)N2CCCC(n3cc(C)cn3)C2)cn1` (stereo unspecified), for which the Percent Effect in assay [1] was -7.4%; in assay [2], 26%; in assay [3], -0.148%; in [4], 5.41%; in the assay on Trypanosoma cruzi, 9.18%; in assay [5], 3.56%. Moreover, the Percent Effect in assay [6] is 12%; in the assay listed under Homo sapiens, 26.2%; in assay [7] it was 9.71%; in [8], 26.8%; in assay [9] it was -11.2%.

In the case of `Cc1cc(NC(=O)NCc2ccccc2OC(F)F)n(C)n1`, the Percent Effect in assay [1] is 1.45%; in assay [2], 6.33%; in assay [3] it was 5.29%; in assay [4] it was -4.29%; in the assay with Trypanosoma cruzi, -7.69%; in [5], 4.09%. In addition, the Percent Effect in assay [6] was 21.3%; in the assay filed under Homo sapiens it was 4.53%; in [7], 3.12%; in assay [8], 2.53%; in assay [9], -5.23%.

`Cc1c[nH]cc1C(=O)N1CCN(Cc2nc(C(C)C)no2)CC1`: the Percent Effect was -5.12% in assay [1]; 8.11% in assay [2]; -5.14% in [3]; 9.52% in assay [4]; -3.81% with Trypanosoma cruzi; -2.77% in assay [5]. Moreover, the Percent Effect in [6] was -3.05%; in the assay listed under Homo sapiens, 17.2%; in [7] it was 2.97%; in assay [8], 11%; in assay [9], 1.56%.

As for `O=C(C1CCN(c2snc3ccccc23)CC1)N1CCCCCC1`, the Percent Effect in assay [1] is 1.1%; in [2], 24.1%; in assay [3] it was 2.83%; in assay [4], -3.46%; with Trypanosoma cruzi, -0.923%; in assay [5], -4.52%. The Percent Effect in assay [6] is 13.7%; in the assay filed under Homo sapiens, 59.6%; in assay [7], 5.21%; in assay [8], 7.59%; in assay [9], -21.3%.
